The list is not random: actives were taken first. Their share in the collection is about 8.8%.
KB-3-1 tox: KB-3-1 parental cell cytotoxicity; KB-3-1 viability, CellTiter-Glo ATP luminescence, 72 h; Potency, µM (top dose mostly 46.1 µM), usual class: cytotoxic; actives 1.4% (n = 400,000); note: potency is the fitted concentration of half-maximal effect; nearly all actives have a fitted effect of over 60% in size
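KB-3-1 cells, DMEM (no phenol red) + 10% FBS; compound by pin transfer, 72 h, 37 °C. Readout: CellTiter-Glo luminescence after 10 min. Data normalized, curve-fitted.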
HT1080NT lethal: kills 2HG-producing HT-1080-NT fibrosarcoma cells. HT-1080-NT fibrosarcoma viability, CellTiter-Glo ATP luminescence, 48 h. Potency, µM (doses to about 46.1 µM), inactives show at the top dose activity, negative = less viability, usual class: cytotoxic. actives 1.6% (n = 360,000). AID 686970;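 note: NT is the 2HG producing partner of a matched IDH1 knockdown line; potency is the fitted concentration of half-maximal effect; 0% = DMSO-treated cells and -100% = media-only wells without cells; nearly all actives have a fitted effect of over 55% in size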
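Viability by CellTiter-Glo luminescence after 48 h compound exposure at 37C of HT-1080-NT cells (750/well, RPMI, 5% FBS). % activity scaled between DMSO wells and medium-only wells, then curve-fitted and categorized by curve class.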
KB-V1 MDR tox: KB-V1 MDR subline cytotoxicity. KB-V1 MDR cells viability, CellTiter-Glo, 72 h. Potency, µM (series often up to 46.1 µM), actives largely listed as cytotoxic. actives 3.4% (n = 400,000); note: potency is the fitted concentration of half-maximal effect; nearly all actives have a fitted effect of over 60% in size
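Luminescent ATP read-out (CellTiter-Glo, 10 min) measures survival of drug-selected KB-V1 MDR cells after 72 h, 37 degrees C compound exposure. Medium: phenol-red-free DMEM, 10% FBS. Values from fitted concentration-response curves.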
HT1080 IDH1KD tx: HT-1080 IDH1 knockdown cell toxicity (counter line); Potency, µM (doses to about 46.1 µM), inactives show at the top dose activity, negative = toxicity, usual class: cytotoxic; AID 686971; actives 2% (n = 360,000); HT-1080 IDH1 knockdown viability, ATP luminescence, 48 h;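 note: potency is the fitted concentration of half-maximal effect; 0% = DMSO wells and -100% = cell-free medium wells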
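Cytotoxicity counter-line: IDH1KD HT-1080, 48 h, CellTiter-Glo. Curves classed by r2, magnitude and activity.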
IL1B secr inh: blocks inflammasome-driven IL-1 beta release. THP-1 LPS/ATP IL-1B secretion, AlphaLISA, 16 h; active compounds read low. AID 743279. activity change, % at 57.5 µM. actives 4.7% (n = 360,000); in the data active = activity change below about -50%; inconclusive = mostly about -30% to -49%
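Secreted IL-1B measured by AlphaLISA bead assay after 16 h compound exposure of THP-1 cells; compounds (final up to 57.5 uM) added 1 h before LPS (250 ng/mL) and ATP (1.25 mM) stimulation; lower signal means less secretion.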
* hit, by the source's call; i = inactive; ? = inconclusive; . = no result shown. Unless noted, calls come from the whole dose curve; as a rule, active = well fitted curve in the direction sought with a large enough effect; inconclusive = small, poorly fitted or top-dose-only effect, or another doubt; inactive = no such curve, though single readings can be large; an effect the other way counts as inactive or inconclusive. Unless noted, % is set by controls: 0 for no effect and ±100 for the full control effect.

SMILES	KB-3-1 tox	HT1080NT lethal	KB-V1 MDR tox	HT1080 IDH1KD tx	IL1B secr inh
C#CCOCCOCCOCCNc1nc(N2CCN(C(=O)CCCCCCCCCCNC(=O)[C@@H](CCSC)n3cc(CCO)nn3)CC2)nc(N2CCN(C(=O)CCCCCCCCCCNC(=O)[C@H]([C@@H](C)CC)n3cc(CCCCN=C(N)N)nn3)CC2)n1	16µM*	?	?	?	-104*
O=C(NCCCN1CCc2ccccc2C1)Nc1ccc(Br)cc1	i	?	i	18µM*	-17
COc1ccc(NC(=O)CSc2nccn2Cc2ccco2)cc1OC	i	18%	i	16%	35
COc1cc(C(=O)Nc2ccc3nc4n(c(=O)c3c2)CCCCC4)cc(OC)c1OC	i	?	i	18µM*	26
COc1ccc(C(=O)CSc2nc(=O)n(Cc3cccnc3)c3c2CCC3)cc1	i	5%	15µM*	10%	-15
Cc1cc(C(=O)NNC(=O)c2ccccc2[N+](=O)[O-])c(C)o1	i	-3%	i	1%	14
CCN(CC)CCCNC(=S)N1CCN(c2nc(-c3ccccc3)cs2)CC1	i	16µM*	i	23µM*	-50*
COc1ccc2c(c1)c[n+](C)c1c3cc(OC)c(OC)cc3ccc21	2.9µM*	9.2µM*	i	10µM*	?
COc1ccc(/C=C/C(=O)NCc2ccccn2)cc1OC	i	2%	i	-1%	-73*
CCOC(=O)c1cnc2c(OC)cccc2c1N1CCN(c2ccccc2F)CC1	i	.	i	.	.
CCC1CN(C(=O)N2CCC(C(=O)Nc3ccccc3F)CC2)c2ccccc2O1 (configuration not stated)	i	-3%	i	-1%	0
Cc1ccn2cc(-c3ccc(NS(=O)(=O)c4ccccc4)cc3)nc2c1	i	-8%	16µM*	-19%	1
CCCCCCCCN1C(=O)[C@H](CC(=O)NCc2ccc(C)o2)C[C@@]2(C(=O)OC)CC(C)(C)CC=C12	?	?	?	?	-71*
COc1ccc(NC(=O)CSc2nnc(-c3ccccc3C)n2C)cc1	i	-4%	15µM*	0%	12
COc1ccc(-c2nc3ccc(Cl)cn3c2CC(C)(C)C)cc1OC	i	0%	i	-2%	0
CC(C)(C)Cc1nc2ccccc2n1CCc1ccccc1	?	?	18µM*	?	-11
Oc1ccc(O)c(-c2cnns2)c1	i	-25%	?	-23%	?
CC(=O)c1ccc(NC(=O)CSc2nnc(-c3ccoc3C)n2Cc2ccccc2)cc1	i	-5%	?	-2%	-67*
CC(C)(C)c1ccc(-c2cc(C(=O)NNC(=O)Nc3ccccc3)c3ccccc3n2)cc1	?	?	i	?	-50*
Cc1ccc(CNc2nc(N)c([N+](=O)[O-])c(NCc3ccccc3)n2)cc1	i	4%	i	5%	12
CCOc1ccccc1C1C(C(=O)Nc2ccccc2)=C(C)Nc2nc(-c3ccccc3)nn21 (configuration not stated)	i	.	i	.	.
O=C(NCCc1ccccc1)c1ccc(NCC2CCCO2)c([N+](=O)[O-])c1 (configuration not stated)	i	2%	?	0%	-4
Cc1cc(C)c(O)c(-c2cc(C(=O)Nc3ccc(S(=O)(=O)N4CCOCC4)cc3)[nH]n2)c1	?	21µM*	?	?	-86*
Cc1cc(=O)oc2cc(OCC(=O)NC3(C#N)CCCCC3)ccc12	i	8%	i	5%	-22
Cc1ccc(CN2CCN(CC(=O)NCc3ccccc3Cl)C2=O)cc1	i	.	i	.	.
SMILES	KB-3-1 tox	HT1080NT lethal	KB-V1 MDR tox	HT1080 IDH1KD tx	IL1B secr inh
CC(C)(C)C(=O)N1CCN(c2ccc(NC(=O)c3ccco3)cc2)CC1	i	18%	i	20%	?
CCc1ccc(N2CC(C(=O)Nc3ccccc3N3CCCC3)CC2=O)cc1 (configuration not stated)	?	?	?	?	25
CN(CCOc1ccccc1)CC(O)COc1ccccc1 (configuration not stated)	i	-6%	i	-9%	-10
COc1ccccc1N1CCN(C(=O)CSc2nc3ccccc3o2)CC1	i	-6%	21µM*	15%	22
COc1ccc(/C=N/NC(=O)COc2ccccc2-c2ccccc2)cc1	1.2µM*	2.3µM*	0.82µM*	0.82µM*	106
CCC(C)c1ccccc1NC(=O)C(C)OC(=O)c1ccco1 (configuration not stated)	i	2%	i	-2%	12
CCn1c(SCc2nc3ccccc3[nH]2)nnc1-c1ccccc1OC	i	-1%	i	-3%	4
O=C(CSCc1ccccc1)N/N=C/c1ccc(OCC(=O)N2CCCCC2)cc1	i	0%	21µM*	19%	0
COc1ccc2nc(NC(=O)C3CCN(S(=O)(=O)c4cccs4)CC3)sc2c1	?	?	23µM*	-28%	-75*
Cc1cc(S(=O)(=O)Nc2cc3c(cc2N2CCOCC2)n(C)c(=O)c(=O)n3C)ccc1F	i	.	i	.	.
Cc1cc2c(cc1C)C(c1ccccc1F)CC(=O)N2 (configuration not stated)	5.8µM*	?	?	?	2
CCN(CCNC(=O)c1ccc(C#N)cc1)c1cccc(C)c1	i	-9%	?	-4%	?
Cn1c(SCc2c(Cl)cccc2Cl)nnc1-c1ccc2nonc2c1	i	13%	i	0%	-29
COc1cc(OC)c(OC)cc1CNCCNC(=O)c1ccco1	i	5%	i	24%	0
c1ccc(COc2cccc(-c3cc4nc(NCCCn5ccnc5)ccn4n3)c2)cc1	i	16µM*	i	23µM*	-1
CCCCN=C1NN=C(c2ccc(C)c(C)c2)CS1	i	-12%	i	-17%	?

Screening data: PubChem, National Center for Advancing Translational Sciences (NCATS)
